Compounds with a hit are over-represented: about 12% of the library has one in this group of screens.
HP1b binding inh – blocks HP1-beta chromodomain binding to methylated histone tails; AID 540317; 390,000 tested, 0.56% active; AlphaScreen HP1-beta / biotin-H3K9me3 peptide binding; Potency, µM (titrated, usually from 114 µM), for inactives: top-dose activity change, negative = inhibition, hits mostly inhibitors; further: potency means the concentration at half of the fitted maximal effect; nearly all actives have a fitted effect of over 70% in size
Target sequence (P83916 whole entry, looked up): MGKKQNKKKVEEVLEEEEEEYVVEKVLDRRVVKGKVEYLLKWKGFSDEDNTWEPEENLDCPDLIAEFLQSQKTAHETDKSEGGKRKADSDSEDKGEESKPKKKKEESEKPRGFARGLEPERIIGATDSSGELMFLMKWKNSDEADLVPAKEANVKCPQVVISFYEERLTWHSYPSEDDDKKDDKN
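AlphaScreen: HP1-beta (50 nM) preformed 30 min with biotin-H3(1-18)K9me3 peptide (50 nM) in PBS pH 7.4, 0.01% Tween-20. Compound added for 30 min at RT, then streptavidin donor/nickel chelate acceptor beads (10 ug/mL) for 30 min.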
G9a inh – G9a (human) methyltransferase inhibition | 350,000 tested, 8.8% active | Q96KQ7 | Potency, µM (doses to about 102 µM), without a hit: at the highest dose activity, negative = inhibition, most hits filed as inhibitors | AID 504332 | G9a H3K9 monomethylation, AlphaScreen, 2 h; further: potency means the concentration at half of the fitted maximal effect; on the % scale 0 is the no-effect control and ±100 the full control effect; nearly all actives have a fitted effect of over 75% in size
Target sequence (Q96KQ7 913-1193 limits assumed): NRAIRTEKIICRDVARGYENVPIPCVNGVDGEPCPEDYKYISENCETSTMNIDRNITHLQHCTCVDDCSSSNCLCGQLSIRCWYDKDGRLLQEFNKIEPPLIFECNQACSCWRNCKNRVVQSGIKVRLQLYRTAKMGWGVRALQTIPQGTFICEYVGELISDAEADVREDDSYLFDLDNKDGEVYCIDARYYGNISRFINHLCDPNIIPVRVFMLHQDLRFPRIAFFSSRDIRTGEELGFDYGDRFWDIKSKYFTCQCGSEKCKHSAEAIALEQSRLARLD
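G9a (20 nM) preincubated 15 min RT with compounds, then 500 nM biotinylated H3K9 peptide and 20 uM SAM added; 2 h RT reaction. Monomethyl-H3K9 product detected by AlphaScreen with anti-H3K9me1 antibody, streptavidin donor and anti-rabbit IgG acceptor beads.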
BAZ2B inh – BAZ2B (human) inhibition | AlphaScreen BAZ2B-H3K14Ac peptide displacement | Potency, µM (titrated, usually from 114 µM), inactives show at the top dose activity change, negative = inhibition, actives largely listed as inhibitors | 360,000 tested, 4.4% active; further: potency means the concentration at half of the fitted maximal effect; on the % scale 0 is the no-effect control and ±100 the full control effect; nearly all actives have a fitted effect of over 60% in size
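Complex of BAZ2B and biotin-H3K14Ac (50 nM apiece) forms over 30 min at RT, then faces library compounds up to 110 uM for another 30 min; AlphaScreen beads added, 20 min dark incubation, luminescence read.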
PLK1 PBD inh – inhibitors of human PLK1 polo-box domain binding; P53350; Plk1 PBD binding of FITC phosphopeptide, fluorescence polarization; Potency, µM, for the others: max response, negative = inhibition, usual class: inhibitors; 360,000 tested, 2.8% active; further: potency means the concentration at half of the fitted maximal effect; series mostly up to about 57 µM; on the % scale 0 is the no-effect control and ±100 the full control effect; nearly all actives have a fitted effect of over 65% in size
PI5P4Ka inh – blocks human PI5P4K alpha kinase activity | AID 652105 | PI5P4Kalpha enzyme, ADP-Glo luminescence, 60 min; hits give low values | P48426 | max response, % | 330,000 tested, 1.2% active; active means max response of -50% or lower; inconclusive means between -30% and -50%; inactive means -30% or higher; further: value at the top dose of about 77 µM; on the % scale 0 is the no-effect control and ±100 the full control effect
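PI5P4Kalpha ADP-Glo assay; 5 microM ATP final; 60 min RT reaction; HEPES pH 7.4/EGTA/CHAPS, 5% DMSO; controls lacking substrate or enzyme; luminescent end-point.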
JMJD2A Tudor – blocks the human JMJD2A Tudor domain; O75164; AlphaScreen JMJD2A-Tudor / H3K4me3 peptide binding; Potency, µM (highest dose often 114 µM), without a hit: at the top dose activity change, negative = inhibition, hits mostly inhibitors; 390,000 tested, 4.4% active; AID 504339; further: potency means the concentration at half of the fitted maximal effect; on the % scale 0 is the no-effect control and ±100 the full control effect; nearly all actives have a fitted effect of over 50% in size
* hit, by the source's call; ? = inconclusive; / = not tested or not shown; [ ] = another dose, or the depositor's remark. Unless noted, the call rests on the fitted dose curve; in most records, active means well fitted curve in the direction sought with a large enough effect; inconclusive means small, poorly fitted or top-dose-only effect, or another doubt; inactive means no such curve, though single readings can be large; an effect the other way counts as inactive or inconclusive.

SMILES | HP1b binding inh | G9a inh | BAZ2B inh | PLK1 PBD inh | PI5P4Ka inh | JMJD2A Tudor
Cc1cccc(-c2nsc(SCC(=O)c3ccc(Cl)cc3)n2)c1 | 80.8% | -12.2% | 12.6% | 16.8µM* | 5.9 | 44.3%
O=C(CN1C(=O)c2cccnc2Sc2ccccc21)Nc1cc(F)ccc1F | -18.1% | 2.0%[59 µM] | -11.8% | / | / | -18.7%
COc1ccc(-c2cccc(NS(=O)(=O)c3cc(C)c(Cl)cc3C)c2)nn1 | 3.7%[57 µM] | 7.2%[59 µM] | -11.3% | / | / | -29.4%
Cc1ccc(N/C=C2/Sc3ccccc3NC2=O)cc1 | 55.9% | -48.1% | -22.7% | 8.2% | -21.0 | -16.4%
CSc1nc(C)c(C(=O)C[n+]2ccccc2)cc1C#N | 11.6% | / | 0.794µM* | -10.3% | -8.9 | -12.3%
Cc1ccccc1-c1noc(CSc2nc3ccccc3[nH]2)n1 | 52.2% | -2.7%[59 µM] | 6.7% | / | / | 9.3%
COC(=O)c1c(-c2ccc(C)cc2)csc1NC(=S)NC(=O)c1ccc(F)cc1 | 13.5% | 79.4µM* | -14.4% | -8.7% | 9.8 | -29.1%
O=Cc1ccc2noc(-c3ccc(F)cc3)c2c1 | -4.6% | 0.1%[12.7 µM] | 2.4% | 23.8µM* | -26.4 | -9.1%
C=CCOc1ccccc1CNc1ccc2[nH]c(=O)[nH]c2c1 | ? | 28.2µM* | 56.2µM* | -7.0% | -3.0 | ?
COc1ccc(CCNC(=O)CCn2c(=O)c3ccccc3n(Cc3cc(C)ccc3C)c2=O)cc1OC | 2.6% | 0.7%[59 µM] | -1.6% | / | / | -13.3%
O=S(=O)(NCCc1csc2nc(-c3ccc(F)cc3)nn12)c1ccc(Br)cc1 | 27.8% | 3.9%[59 µM] | 1.7% | / | / | -0.3%
Oc1ccc(N=Nc2ccc3ccccc3c2)cc1 | ? | -2.8%[0.501 µM] | 31.6µM* | 7.4% | 40.7 | 44.7µM*
O=C(NCc1ccccc1)C(c1ccc(F)cc1)N(C(=O)c1csnn1)C1CC1 (centres undefined) | -13.0% | 23.2% | 11.2% | -5.8% | 2.8 | -9.3%
Cc1nnc(NC(=O)C23CC4CC(CC(C4)C2)C3)s1 | 27.9% | -9.7%[2.33 µM] | 2.6% | 3.1% | -0.3 | 7.7%
CCN1CCCc2cc(CN(CCN3CCOCC3)C(=S)Nc3cccc(C)c3)ccc21 | ? | ? | 8.91µM* | -7.5% | -4.7 | 11.2µM*
[S-]c1nnc(-c2ccc(Br)cc2)n1-c1ccccc1.[Zn+2] | 20.9% | -5.3%[0.501 µM] | 79.4µM* | -6.9% | -5.1 | 50.1µM*
O=C(CCCC(=O)OCC(=O)c1cccs1)Nc1ccc(F)cc1 | 52.2% | / | 0.6% | ? | 3.3 | 11.3%
Cc1ccccc1C(=O)Nc1nnc(SCc2cc(=O)c3c(C)ccc(C)c3[nH]2)s1 | 19.6%[57 µM] | 7.7%[59 µM] | 56.2µM* | / | / | -31.5%
Cc1ccc(C)c(NS(=O)(=O)c2ccc3c4c(cccc24)C(=O)N3)c1 | 13.1% | -39.8%[59 µM] | 1.0% | / | / | -30.7%
Cc1c(/C=N/NC(=O)CNc2ccccc2)c2ccccn2c1C(=O)c1ccccc1 | -16.8% | 39.8µM* | -21.8% | -14.4% | -2.6 | ?
O=C(COc1ccccc1)NCC(=O)N1CCCCCC1 | 35.0% | 4.4%[59 µM] | -2.8% | -2.1% | -0.8 | -6.4%
CNS(=O)(=O)c1cn(CC(=O)N2CCN(c3ccc(C(C)=O)cc3)CC2)cc1S(=O)(=O)NC | 15.5% | -15.5%[59 µM] | -12.3% | / | / | 1.4%
COc1cc(-c2cc(C(=O)Nc3ccccc3N3CCOCC3)c3ccccc3n2)cc(OC)c1OC | 31.4% | 0.5% | -16.3% | -4.6% | -0.3 | -23.8%
CCCN(CCC)S(=O)(=O)c1cccc(-c2csc(C)n2)c1 | 70.0% | 277.3% | 42.7% | -5.6% | 0.0 | 76.4%
CCC(C(=O)NCc1ccc2c(c1)CCN2C(=O)c1ccc(F)cc1)c1ccccc1 (centres undefined) | -1.0% | -1.2%[59 µM] | -4.8% | / | / | -16.3%
SMILES | HP1b binding inh | G9a inh | BAZ2B inh | PLK1 PBD inh | PI5P4Ka inh | JMJD2A Tudor
O=C(CCn1c(=O)c2sccc2n(Cc2ccccc2F)c1=O)NCc1ccc2c(c1)OCO2 | 10.4% | -4.7%[59 µM] | 1.0% | / | / | -13.7%
O=C(NCc1ccco1)c1cccc2c1C(=O)c1ccc(/C=C/c3ccccc3)cc1S2(=O)=O | ? | / | / | ? | -71.5* | 39.8µM*
O=C(C1CCCN(S(=O)(=O)c2cccc3cccnc23)C1)N1CCc2ccccc21 (centres undefined) | 46.0% | 44.7µM* | 0.8% | -6.5% | -6.5 | -23.2%
CCN1CCN(S(=O)(=O)c2ccc(Cl)c(C(=O)N(CC)Cc3ccccc3)c2)CC1 | 11.3% | 14.1µM* | -28.8% | 2.3% | -1.6 | -20.7%
Cc1nn(CCc2n[nH]c(=S)n2C)c(C)c1Br | 21.4% | ? | -1.9% | -11.7% | / | 7.08µM*
COc1cc(/C=C(\C#N)c2nc3ccccc3s2)cc([N+](=O)[O-])c1O | 20µM* | 15.8µM* | 12.6µM* | 21.2µM* | -72.2* | 11.2µM*
COc1cc(CN2CCCCC2C(=O)Nc2ccc(Oc3ccccc3)nc2)ccc1O (centres undefined) | 18.4% | 5.62µM* | -17.6% | ? | 12.7 | -28.3%
CC(OC(=O)c1ccc2c(c1)NC(=O)CS2)C(=O)c1ccc(F)cc1 (centres undefined) | 5.1%[57 µM] | / | / | 0.6% | 1.2 | -14.5%
O=C(c1ccccc1F)N1CCN(Cc2ccc3c(c2)OCO3)CC1 | 39.8µM* | -5.2%[0.501 µM] | 44.7µM* | -5.3% | -8.1 | 0.891µM*
COc1ccccc1C(=O)Nc1ccc(N2CCCCC2)cc1 | ? | 50.1µM* | ? | -8.5% | -1.3 | 56.2µM*
COc1ccc(C)cc1NC(=O)Nc1ccccc1 | 6.5% | ? | -1.4% | -8.2% | 9.8 | -24.0%
C=CCn1c(C(CCCC)CC(O)COCC(C)C)n[nH]c1=S (centres undefined) | 47.6% | 31.6µM* | -23.7% | -15.0% | 3.4 | 39.8µM*
O=C(O)[C@H]1CCC(=O)N1Cc1ccco1 | 24.7% | ? | 11.4% | -8.4% | -0.3 | -7.6%
O=C(Cn1c(SCC(=O)Nc2ccc(F)cc2)nc2ccccc21)NCc1ccccc1Cl | 22.3% | 7.1%[59 µM] | -13.0% | / | / | -5.0%
CC(=O)Nc1c(O)nc(SCC(=O)Nc2nnc(SCc3ccccc3)s2)[nH]c1=O | 7.5% | 20µM* | ? | ? | ? | ?
CN1CCN(C(=O)C2CCCN(S(=O)(=O)c3ccc(Cl)cc3)C2)CC1 (centres undefined) | ? | 10µM* | 50.1µM* | -8.1% | 0.9 | 0.708µM*
CCOc1cccc(C2C(C(=O)c3ccc(C)o3)=C(O)C(=O)N2c2nnc(C)s2)c1 (centres undefined) | ? | / | / | -3.0% | -23.2 | 1.12µM*
Cc1ccc(NC2=NCC(=O)N2Cc2ccc3c(c2)OCO3)cc1 | 19.6% | 50.1µM* | -29.0% | 2.9% | -2.9 | -16.4%
O=C(O)c1ccccc1C(=O)NNc1ccc(Cl)cc1 | 1.6% | ? | -7.0% | -12.7% | / | -26.5%

Assay outcomes from PubChem BioAssay.
